{"source": "PubChem BioAssay (EPA / NIEHS)", "key": {"[1]": {"test": "ACEA_ER_AUC_viability: ACEA Biosciences xCELLigence Real-Time Cell Analysis on Estrogen Receptor Agonism for Viability (AID 2283782);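 also: hit means loss of impedance signal meaning reduced cell growth or viability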", "method_in_brief": "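Viability endpoint: reduced impedance area under the curve relative to DMSO, recorded by real-time electrode sensing over ~80 h of continuous exposure. Duplicate plates of T47D in hormone-depleted medium; eight concentrations, 1:4 dilutions, 100 uM maximum.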"}, "[2]": {"test_system": "turtle Estrogen Receptor (ESR1), gene 101933533", "test": "ATG_trERa_XSP1: Attagene TRANS-FACTORIAL Multi-Species (XSP1) HepG2 Assay for turtle Estrogen Receptor (ESR1) (AID 2283781)", "method_in_brief": "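Transactivation measured 24 h post-dose as reporter mRNA (RT-PCR, fluorescent capillary electrophoresis) from an NR-Gal4 turtle ER construct in HepG2. Medium included 3 nM 6-alpha-fluorotestosterone; increase over DMSO fitted.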"}, "[3]": {"test": "ATG_M_06_XSP1: Attagene TRANS-FACTORIAL Multi-Species (XSP1) HepG2 Assay for M06 Transcription Factor (Internal Marker) (AID 2283790)", "method_in_brief": "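This background-control readout tracks M06 reporter mRNA, measured by RT-PCR and capillary electrophoresis. HepG2 cells transiently carrying the GAL4-UAS reporter panel were dosed for 24 h with 3 nM 6-alpha-fluorotestosterone added for partial AR stimulation; increases were scored relative to DMSO.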"}, "[4]": {"test": "ATG_M_61_XSP1: Attagene TRANS-FACTORIAL Multi-Species (XSP1) HepG2 Assay for M61 Transcription Factor (Internal Marker) (AID 2283797)", "method_in_brief": "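Background-control readout: reporter transcripts measured by RT-PCR and capillary electrophoresis 24 h after dosing transiently transfected HepG2 multi-reporter cells, with 3 nM 6-alpha-fluorotestosterone present. Fitted in the positive direction relative to DMSO.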"}, "[5]": {"target": "frog Thyroid hormone Receptor alpha (TRa), thra-a (gene 397942) (UniProt P15204)", "sequence (P15204 whole entry, looked up, the tested form may be a part)": "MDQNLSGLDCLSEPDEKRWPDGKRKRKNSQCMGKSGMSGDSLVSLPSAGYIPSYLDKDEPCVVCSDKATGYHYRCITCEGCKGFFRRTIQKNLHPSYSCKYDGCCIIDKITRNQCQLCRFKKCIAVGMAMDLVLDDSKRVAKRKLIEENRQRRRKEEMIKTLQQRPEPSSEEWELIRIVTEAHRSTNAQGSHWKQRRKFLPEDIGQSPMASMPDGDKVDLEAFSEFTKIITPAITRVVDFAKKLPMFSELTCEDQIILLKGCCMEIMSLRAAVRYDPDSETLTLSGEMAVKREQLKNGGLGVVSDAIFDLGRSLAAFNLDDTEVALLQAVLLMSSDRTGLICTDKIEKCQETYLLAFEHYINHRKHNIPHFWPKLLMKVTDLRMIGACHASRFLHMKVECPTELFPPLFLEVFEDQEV", "test": "ATG_frTRa_XSP1: Attagene TRANS-FACTORIAL Multi-Species (XSP1) HepG2 Assay for frog Thyroid hormone Receptor alpha (TRa) (AID 2283804)", "method_in_brief": "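Reporter transcript induction, measured by RT-PCR with 6-FAM labelling and capillary electrophoresis, 24 hr after dosing transiently transfected HepG2 cells expressing a frog TRa-GAL4 fusion; medium contained 3 nM 6-alpha-fluorotestosterone; increase over DMSO scored.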"}, "[6]": {"test_system": "turtle Thyroid Hormone Receptor, alpha (TRa), gene 101949057", "test": "ATG_trTRa_XSP1: Attagene TRANS-FACTORIAL Multi-Species (XSP1) HepG2 Assay for turtle Thyroid Hormone Receptor, alpha (TRa) (AID 2283806)", "method_in_brief": "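After 24 h chemical exposure, reporter transcripts were measured by RT-PCR with fluorescent primer extension, HpaI digestion and capillary electrophoresis. Cells were transiently transfected HepG2 expressing exogenous NR-Gal4 chimeras; medium contained 3 nM 6-alpha-fluorotestosterone; fitted upward relative to DMSO.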"}, "[7]": {"target": "zebrafish Thyroid Hormone Receptor alpha (TRa), thraa (gene 30670) (UniProt Q98867)", "sequence (Q98867 whole entry, looked up, the tested form may be a part)": "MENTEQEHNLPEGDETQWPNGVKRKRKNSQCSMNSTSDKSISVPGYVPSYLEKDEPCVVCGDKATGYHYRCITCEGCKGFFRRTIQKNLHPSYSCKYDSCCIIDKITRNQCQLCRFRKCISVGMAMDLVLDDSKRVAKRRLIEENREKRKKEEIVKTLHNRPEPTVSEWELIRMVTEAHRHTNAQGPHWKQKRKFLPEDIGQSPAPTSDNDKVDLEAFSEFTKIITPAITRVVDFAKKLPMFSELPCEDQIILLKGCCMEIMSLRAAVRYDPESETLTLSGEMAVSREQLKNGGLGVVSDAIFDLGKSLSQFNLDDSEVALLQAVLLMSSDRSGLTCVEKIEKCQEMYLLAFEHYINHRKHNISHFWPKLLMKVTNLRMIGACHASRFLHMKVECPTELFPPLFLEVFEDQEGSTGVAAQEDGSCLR", "test": "ATG_zfTRa_XSP1: Attagene TRANS-FACTORIAL Multi-Species (XSP1) HepG2 Assay for zebrafish Thyroid Hormone Receptor alpha (TRa) (AID 2283807)", "method_in_brief": "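Reporter transcripts driven by a chimeric zebrafish TRa–Gal4 protein were measured by RT-PCR with fluorescent labelling and capillary electrophoresis. These came from transiently transfected HepG2 cells after 24 h chemical exposure, with 3 nM 6-alpha-fluorotestosterone added; baseline was DMSO.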"}, "AR (gene 367) [8]": {"target": "AR (gene 367) (UniProt P10275)", "sequence (P10275 whole entry, looked up)": "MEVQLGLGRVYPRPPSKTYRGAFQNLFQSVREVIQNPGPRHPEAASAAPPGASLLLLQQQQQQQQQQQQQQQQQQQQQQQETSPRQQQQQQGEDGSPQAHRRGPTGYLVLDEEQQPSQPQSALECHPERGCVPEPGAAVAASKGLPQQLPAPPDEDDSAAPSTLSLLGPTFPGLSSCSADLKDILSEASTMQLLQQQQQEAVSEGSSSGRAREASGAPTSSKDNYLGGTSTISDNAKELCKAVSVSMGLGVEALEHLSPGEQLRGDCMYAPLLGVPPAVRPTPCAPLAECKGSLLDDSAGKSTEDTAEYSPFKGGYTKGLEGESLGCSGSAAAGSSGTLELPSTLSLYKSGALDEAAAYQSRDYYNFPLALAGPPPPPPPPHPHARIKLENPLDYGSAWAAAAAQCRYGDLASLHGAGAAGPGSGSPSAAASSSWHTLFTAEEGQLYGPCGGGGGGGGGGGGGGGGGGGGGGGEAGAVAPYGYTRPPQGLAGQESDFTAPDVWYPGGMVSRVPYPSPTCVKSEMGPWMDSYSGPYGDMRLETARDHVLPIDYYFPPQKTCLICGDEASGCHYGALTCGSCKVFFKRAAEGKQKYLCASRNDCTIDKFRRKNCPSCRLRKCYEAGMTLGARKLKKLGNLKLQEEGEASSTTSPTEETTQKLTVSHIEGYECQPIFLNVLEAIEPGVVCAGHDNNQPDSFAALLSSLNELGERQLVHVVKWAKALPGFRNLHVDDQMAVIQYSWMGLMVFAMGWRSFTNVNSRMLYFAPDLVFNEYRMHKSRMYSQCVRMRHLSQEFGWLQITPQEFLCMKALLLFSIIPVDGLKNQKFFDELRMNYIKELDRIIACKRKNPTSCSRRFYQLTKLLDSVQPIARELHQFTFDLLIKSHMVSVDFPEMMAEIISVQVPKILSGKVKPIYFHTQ", "test": "ACEA_AR_antagonist_80hr: ACEA Biosciences xCELLigence Real-Time Cell Analysis on Androgen Receptor Antagonism for Proliferation (AID 2283787);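 also: 22Rv1 human prostate cancer cells with growth followed by electrical impedance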", "method_in_brief": "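Impedance-based real-time growth of 22Rv1 prostate cells, read 80 h after dosing. Eight concentrations, 1:4 series, top 100 uM final (0.5% DMSO), n = 2; signal decrease scored against DMSO.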"}, "AR (gene 367) [9]": {"target": "AR (gene 367) (UniProt P10275)", "test": "ACEA_AR_agonist_80hr: ACEA Biosciences xCELLigence Real-Time Cell Analysis on Androgen Receptor Agonism for Proliferation (AID 2283783)", "method_in_brief": "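Eight concentrations, 1:4 serial dilution from a 100 uM final top, in biological duplicate. Impedance-based real-time growth of 22Rv1 cells after overnight baseline, recorded hourly and read at 80 hours. Controls: testosterone, MG132, assay media.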"}}, "note": "Inconclusive results are not listed. Some structures have more than one record in an assay (separate samples or runs), and their calls can disagree. Calls of active or inactive are those of the source. The calls were made as follows: active = hit-call score of the fitted dose curve at least 0.9, where 1 is the maximum; inconclusive = response in the unintended direction; inactive = score below 0.9."}
{"smiles": "Clc1cc(Cl)c2c(c1)N=C1CCCCCN1C2", "values": [{"measurement": "outcome", "setting": "[1]", "result": "inactive"}]}
{"smiles": "CC(=O)N1CCN(c2ccc(OC[C@H]3CO[C@](Cn4ccnc4)(c4ccc(Cl)cc4Cl)O3)cc2)CC1", "values": [{"measurement": "AC50", "setting": "[1]", "result": "86.7 µM (active)"}]}
{"smiles": "COc1cccc([C@H](O)C2CCN(CCc3ccc(F)cc3)CC2)c1OC", "values": [{"measurement": "outcome", "setting": "[1]", "result": "inactive"}]}
{"smiles": "CCN(CC)C(=O)c1cc(S(=O)(=O)Cc2ccccc2)c(N2CCC(c3ccccc3)CC2)cc1N(CC)CCN(C)C", "values": [{"measurement": "AC50", "setting": "[1]", "result": "4.19 µM (active)"}]}
{"smiles": "c1ccc2ccccc2c1", "values": [{"measurement": "outcome", "setting": "[1]", "result": "inactive"}]}
{"smiles": "CC(C)(O)c1ccc(CNC(=O)c2cccnc2Oc2ccc3nonc3c2)cc1", "values": [{"measurement": "outcome", "setting": "[1]", "result": "inactive"}]}
{"smiles": "CCCCCCCCCCCCO", "values": [{"measurement": "AC50", "setting": "[1]", "result": "68.3 µM (active)"}]}
{"smiles": "CCCOC(=O)c1cc(O)c(O)c(O)c1", "values": [{"measurement": "outcome", "setting": "[1]", "result": "inactive"}]}
{"smiles": "Cc1cc2c(cc1C(F)(F)F)N(C(=O)Nc1ccc(Oc3cccnc3C)nc1)CC2", "values": [{"measurement": "AC50", "setting": "[1]", "result": "15.6 µM (active)"}]}
{"smiles": "C[C@]12CC[C@@H]3c4ccc(O)cc4CC[C@H]3[C@@H]1CCC2=O", "values": [{"measurement": "AC50", "setting": "[2]", "result": "0.00309 µM (active)"}, {"measurement": "outcome", "setting": "[3]", "result": "inactive"}, {"measurement": "outcome", "setting": "[4]", "result": "inactive"}, {"measurement": "outcome", "setting": "[5]", "result": "inactive"}, {"measurement": "outcome", "setting": "[6]", "result": "inactive"}, {"measurement": "outcome", "setting": "[7]", "result": "inactive"}]}
{"smiles": "CCCC(=O)OCCC(C)C", "values": [{"measurement": "outcome", "setting": "[1]", "result": "inactive"}]}
{"smiles": "CC(C)(C)c1cc(/C=C2\\SC(N)=NC2=O)cc(C(C)(C)C)c1O", "values": [{"measurement": "AC50", "setting": "[1]", "result": "31.6 µM (active)"}]}
{"smiles": "Oc1ccccc1", "values": [{"measurement": "outcome", "setting": "[1]", "result": "inactive"}]}
{"smiles": "c1ccc2n[nH]nc2c1", "values": [{"measurement": "outcome", "setting": "[1]", "result": "inactive"}]}
{"smiles": "COc1ccc2cc(S(=O)(=O)N[C@H](CC(=O)N[C@H](Cc3ccc(CN4[C@H](C)CCC[C@@H]4C)cc3)C(=O)N(C)C(C)C)c3ccc4c(c3)OCO4)ccc2c1", "values": [{"measurement": "AC50", "setting": "[1]", "result": "10.8 µM (active)"}]}
{"smiles": "CCCCCCCCCCCC[N+](C)(C)C", "values": [{"measurement": "AC50", "setting": "[1]", "result": "50 µM (active)"}]}
{"smiles": "Cc1ccc(C(C)C)cc1", "values": [{"measurement": "outcome", "setting": "[1]", "result": "inactive"}, {"measurement": "outcome", "setting": "AR (gene 367) [8]", "result": "inactive"}]}
{"smiles": "Oc1ccc2ccccc2c1", "values": [{"measurement": "outcome", "setting": "AR (gene 367) [9]", "result": "inactive"}, {"measurement": "outcome", "setting": "AR (gene 367) [8]", "result": "inactive"}]}
{"smiles": "O=C1O[C@H]([C@@H](O)CO)C(O)=C1O", "values": [{"measurement": "outcome", "setting": "[1]", "result": "inactive"}]}
{"smiles": "CCCCCCCC[Si](OCC)(OCC)OCC", "values": [{"measurement": "AC50", "setting": "[1]", "result": "89.3 µM (active)"}, {"measurement": "outcome", "setting": "[1]", "result": "inactive"}]}
{"smiles": "OCCO", "values": [{"measurement": "outcome", "setting": "[1]", "result": "inactive"}, {"measurement": "outcome", "setting": "AR (gene 367) [8]", "result": "inactive"}]}
{"smiles": "O=c1ccc2ccccc2o1", "values": [{"measurement": "outcome", "setting": "[1]", "result": "inactive"}]}
{"smiles": "O=C(O)c1ccccc1-n1cc(C(=O)O)c(=O)c2cc(Nc3c(F)cc(F)cc3Cl)c(Cl)cc21", "values": [{"measurement": "outcome", "setting": "[1]", "result": "inactive"}]}
{"smiles": "COc1cc(C(=O)NC2CCN(C)CC2)ccc1Nc1ncc2c(n1)N(C1CCCC1)CC(F)(F)C(=O)N2C", "values": [{"measurement": "outcome", "setting": "AR (gene 367) [9]", "result": "inactive"}, {"measurement": "AC50", "setting": "AR (gene 367) [8]", "result": "0.0058 µM (active)"}]}
{"smiles": "CCCCCCCCCC(=O)O", "values": [{"measurement": "outcome", "setting": "[1]", "result": "inactive"}, {"measurement": "outcome", "setting": "AR (gene 367) [8]", "result": "inactive"}]}
{"smiles": "O=C(O)c1ccccc1C(=O)OCc1ccccc1", "values": [{"measurement": "outcome", "setting": "[1]", "result": "inactive"}, {"measurement": "outcome", "setting": "AR (gene 367) [9]", "result": "inactive"}, {"measurement": "outcome", "setting": "AR (gene 367) [8]", "result": "inactive"}]}
{"smiles": "CN(C[C@@H](CC[N+]12CCC(C3CCCCC3)(CC1)CC2)c1ccc(Cl)c(Cl)c1)C(=O)c1cc(C(F)(F)F)cc(C(F)(F)F)c1", "values": [{"measurement": "AC50", "setting": "[1]", "result": "10.6 µM (active)"}, {"measurement": "AC50", "setting": "AR (gene 367) [8]", "result": "7.24 µM (active)"}]}
{"smiles": "CCN(Cc1cccnc1)C(=O)c1cccc(Cl)c1[C@]1(C)C(=O)N(Cc2ccc(OC)cc2OC)c2ccc(Cl)cc21", "values": [{"measurement": "outcome", "setting": "[1]", "result": "inactive"}, {"measurement": "outcome", "setting": "AR (gene 367) [9]", "result": "inactive"}, {"measurement": "AC50", "setting": "AR (gene 367) [8]", "result": "32 µM (active)"}]}
